The supplement of paper PMC11732987, “Enantioselective OTUD7B fragment discovery through chemoproteomics screening and high-throughput optimisation” (Communications Chemistry, 2025)

Key:
Test in all cases: log2 ratio of Biotin-Ahx-Ub-VS probe labelling (fragment/DMSO); higher = less target engagement (more negative = stronger competition), active = hit call of the paper (q ≤ 0.05, log2 ratio ≤ -1)
Conditions in all cases: compound concentration: 200 uM; treatment time: 3 h
[1] = target: T1, USP42 (UniProt Q9H9J4)
T1 sequence (whole entry): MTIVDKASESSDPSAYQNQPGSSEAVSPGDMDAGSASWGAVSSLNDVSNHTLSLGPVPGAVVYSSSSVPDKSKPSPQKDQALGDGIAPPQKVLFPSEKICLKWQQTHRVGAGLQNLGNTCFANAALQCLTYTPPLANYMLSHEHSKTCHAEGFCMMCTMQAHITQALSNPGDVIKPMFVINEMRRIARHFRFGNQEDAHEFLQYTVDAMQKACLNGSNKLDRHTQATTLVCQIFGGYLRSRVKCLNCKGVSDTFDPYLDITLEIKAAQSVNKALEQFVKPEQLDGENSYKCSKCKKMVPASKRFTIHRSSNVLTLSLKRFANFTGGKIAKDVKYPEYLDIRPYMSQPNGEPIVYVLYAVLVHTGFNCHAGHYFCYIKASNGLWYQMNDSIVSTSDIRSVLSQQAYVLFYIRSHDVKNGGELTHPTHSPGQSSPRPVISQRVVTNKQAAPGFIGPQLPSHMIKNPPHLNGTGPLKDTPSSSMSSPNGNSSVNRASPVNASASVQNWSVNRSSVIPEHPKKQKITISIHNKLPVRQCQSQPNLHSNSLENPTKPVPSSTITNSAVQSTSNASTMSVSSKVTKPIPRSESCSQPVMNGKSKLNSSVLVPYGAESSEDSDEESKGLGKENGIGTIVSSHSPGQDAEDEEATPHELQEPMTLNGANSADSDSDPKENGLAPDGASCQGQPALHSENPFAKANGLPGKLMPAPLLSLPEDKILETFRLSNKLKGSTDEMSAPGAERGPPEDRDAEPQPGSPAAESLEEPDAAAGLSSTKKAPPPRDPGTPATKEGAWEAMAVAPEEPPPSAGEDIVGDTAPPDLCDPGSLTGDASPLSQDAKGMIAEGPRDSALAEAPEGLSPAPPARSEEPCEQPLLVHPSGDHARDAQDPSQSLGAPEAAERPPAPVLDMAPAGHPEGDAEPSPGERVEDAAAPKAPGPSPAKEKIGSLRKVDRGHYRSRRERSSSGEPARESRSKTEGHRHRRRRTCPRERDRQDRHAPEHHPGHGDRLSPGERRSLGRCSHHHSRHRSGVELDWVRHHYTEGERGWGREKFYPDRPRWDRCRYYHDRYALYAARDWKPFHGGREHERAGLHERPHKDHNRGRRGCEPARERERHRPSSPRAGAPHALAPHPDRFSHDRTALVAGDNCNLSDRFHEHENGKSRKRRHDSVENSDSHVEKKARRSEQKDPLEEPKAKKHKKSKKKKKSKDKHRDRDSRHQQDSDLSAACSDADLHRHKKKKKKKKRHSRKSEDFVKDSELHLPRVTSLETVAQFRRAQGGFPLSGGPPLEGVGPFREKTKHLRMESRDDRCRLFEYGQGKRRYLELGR
How it was run: (§1)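 The table lists average log2 ratios of fragment over vehicle, from an unpaired t-test on global-median-normalised Spectronaut label-free quantities. Proteins with ≥2 unique peptides were used. Samples were HEK293T lysate (495 µg) treated in triplicate with fragment at 200 µM or vehicle for 3 h, then with Biotin-Ahx-Ub-VS (0.5 µM final) for 1 h, with labelled DUBs NeutrAvidin-enriched and run by diaPASEF LC-MS/MS.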

[2] = target: USP46 (UniProt P62068)
How it was run: as §1

[3] = target: T2, USP47 (UniProt Q96K76)
T2 sequence (whole entry): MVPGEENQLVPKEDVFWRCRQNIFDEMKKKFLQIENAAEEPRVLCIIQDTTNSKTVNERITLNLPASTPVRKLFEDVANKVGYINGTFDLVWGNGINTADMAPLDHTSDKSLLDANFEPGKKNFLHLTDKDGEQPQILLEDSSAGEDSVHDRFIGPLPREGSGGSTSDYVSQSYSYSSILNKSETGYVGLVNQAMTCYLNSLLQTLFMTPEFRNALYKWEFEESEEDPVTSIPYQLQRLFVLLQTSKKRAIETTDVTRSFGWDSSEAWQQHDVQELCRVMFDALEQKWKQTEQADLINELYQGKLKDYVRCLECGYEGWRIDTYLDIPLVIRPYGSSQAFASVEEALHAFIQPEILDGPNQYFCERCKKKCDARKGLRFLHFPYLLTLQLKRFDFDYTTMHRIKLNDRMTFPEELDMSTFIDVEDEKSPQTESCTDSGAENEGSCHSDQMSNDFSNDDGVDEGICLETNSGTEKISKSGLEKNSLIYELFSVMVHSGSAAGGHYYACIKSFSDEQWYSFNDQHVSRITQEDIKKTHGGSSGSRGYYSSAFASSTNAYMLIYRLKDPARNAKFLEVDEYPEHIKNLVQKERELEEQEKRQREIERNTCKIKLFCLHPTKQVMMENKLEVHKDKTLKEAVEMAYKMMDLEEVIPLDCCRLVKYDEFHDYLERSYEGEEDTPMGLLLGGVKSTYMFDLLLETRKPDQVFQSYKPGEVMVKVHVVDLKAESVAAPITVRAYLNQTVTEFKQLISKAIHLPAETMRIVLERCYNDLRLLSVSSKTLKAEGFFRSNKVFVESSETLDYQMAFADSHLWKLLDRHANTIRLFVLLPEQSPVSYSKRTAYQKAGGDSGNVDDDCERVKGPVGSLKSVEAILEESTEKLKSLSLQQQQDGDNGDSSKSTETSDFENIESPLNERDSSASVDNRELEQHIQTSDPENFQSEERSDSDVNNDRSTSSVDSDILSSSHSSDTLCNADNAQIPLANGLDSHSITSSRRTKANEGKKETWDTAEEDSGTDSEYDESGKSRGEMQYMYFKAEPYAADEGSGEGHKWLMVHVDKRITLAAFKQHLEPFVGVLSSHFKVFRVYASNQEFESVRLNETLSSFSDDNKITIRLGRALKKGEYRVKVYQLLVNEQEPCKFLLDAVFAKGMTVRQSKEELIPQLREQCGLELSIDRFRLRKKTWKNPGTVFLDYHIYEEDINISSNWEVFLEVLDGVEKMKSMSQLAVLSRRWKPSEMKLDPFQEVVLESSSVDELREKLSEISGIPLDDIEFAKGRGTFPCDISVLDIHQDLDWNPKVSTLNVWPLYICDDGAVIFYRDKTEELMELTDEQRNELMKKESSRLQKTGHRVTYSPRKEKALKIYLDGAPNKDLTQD
How it was run: as §1

[4] = target: T3, USP48 (UniProt Q86UV5)
T3 sequence (whole entry): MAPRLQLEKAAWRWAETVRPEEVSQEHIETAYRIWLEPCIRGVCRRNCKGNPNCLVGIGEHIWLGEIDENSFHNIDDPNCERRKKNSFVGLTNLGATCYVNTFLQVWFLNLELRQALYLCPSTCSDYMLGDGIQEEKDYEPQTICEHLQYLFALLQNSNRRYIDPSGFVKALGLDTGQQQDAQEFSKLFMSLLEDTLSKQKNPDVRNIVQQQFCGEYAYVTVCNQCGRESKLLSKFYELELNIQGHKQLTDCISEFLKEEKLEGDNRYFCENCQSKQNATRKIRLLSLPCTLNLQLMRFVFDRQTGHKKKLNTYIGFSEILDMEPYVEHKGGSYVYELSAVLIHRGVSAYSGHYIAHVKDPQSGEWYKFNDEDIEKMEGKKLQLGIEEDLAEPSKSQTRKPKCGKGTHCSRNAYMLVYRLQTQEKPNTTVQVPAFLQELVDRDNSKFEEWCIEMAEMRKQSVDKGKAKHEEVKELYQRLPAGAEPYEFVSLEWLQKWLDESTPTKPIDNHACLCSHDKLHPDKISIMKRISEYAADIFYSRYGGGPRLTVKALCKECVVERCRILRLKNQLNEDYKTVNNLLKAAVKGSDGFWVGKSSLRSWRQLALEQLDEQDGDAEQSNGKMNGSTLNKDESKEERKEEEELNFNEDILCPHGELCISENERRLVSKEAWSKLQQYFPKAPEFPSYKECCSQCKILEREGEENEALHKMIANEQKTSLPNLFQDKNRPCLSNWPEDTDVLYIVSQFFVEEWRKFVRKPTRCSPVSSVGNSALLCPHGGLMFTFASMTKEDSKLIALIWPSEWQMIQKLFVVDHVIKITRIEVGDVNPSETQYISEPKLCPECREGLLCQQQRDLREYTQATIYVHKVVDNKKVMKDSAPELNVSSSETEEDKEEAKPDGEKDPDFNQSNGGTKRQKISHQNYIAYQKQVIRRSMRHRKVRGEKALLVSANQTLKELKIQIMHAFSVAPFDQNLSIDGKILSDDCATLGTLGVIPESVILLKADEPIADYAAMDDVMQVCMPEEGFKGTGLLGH
How it was run: as §1

[5] = target: T4, USP5 (UniProt P45974)
T4 sequence (whole entry): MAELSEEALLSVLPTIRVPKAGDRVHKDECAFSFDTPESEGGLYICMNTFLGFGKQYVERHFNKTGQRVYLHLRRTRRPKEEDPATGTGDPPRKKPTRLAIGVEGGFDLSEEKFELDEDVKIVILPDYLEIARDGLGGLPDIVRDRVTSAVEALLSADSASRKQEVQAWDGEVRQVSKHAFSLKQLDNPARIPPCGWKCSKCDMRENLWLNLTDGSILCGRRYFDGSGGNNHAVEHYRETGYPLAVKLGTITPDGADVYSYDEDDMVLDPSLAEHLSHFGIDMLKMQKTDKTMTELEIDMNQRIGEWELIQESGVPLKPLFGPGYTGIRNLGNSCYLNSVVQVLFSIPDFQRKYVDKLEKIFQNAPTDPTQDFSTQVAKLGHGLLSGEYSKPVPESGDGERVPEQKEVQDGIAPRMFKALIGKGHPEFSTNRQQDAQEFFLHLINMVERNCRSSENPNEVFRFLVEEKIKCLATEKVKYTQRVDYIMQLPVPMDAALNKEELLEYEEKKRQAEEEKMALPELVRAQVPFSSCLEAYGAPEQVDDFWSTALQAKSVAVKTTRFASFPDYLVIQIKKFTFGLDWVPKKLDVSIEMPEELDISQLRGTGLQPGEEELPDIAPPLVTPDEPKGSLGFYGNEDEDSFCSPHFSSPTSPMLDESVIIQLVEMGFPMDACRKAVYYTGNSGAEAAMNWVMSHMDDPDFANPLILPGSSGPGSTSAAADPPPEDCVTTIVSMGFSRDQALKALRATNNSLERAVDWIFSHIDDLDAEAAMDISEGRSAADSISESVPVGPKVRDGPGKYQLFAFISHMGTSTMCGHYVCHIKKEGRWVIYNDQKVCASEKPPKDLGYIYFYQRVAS
How it was run: as §1

[6] = target: USP54 (UniProt Q70EL1)
How it was run: as §1

[7] = target: USP7 (UniProt Q93009)
How it was run: as §1

[8] = target: T5, USP8 (UniProt P40818)
T5 sequence (whole entry): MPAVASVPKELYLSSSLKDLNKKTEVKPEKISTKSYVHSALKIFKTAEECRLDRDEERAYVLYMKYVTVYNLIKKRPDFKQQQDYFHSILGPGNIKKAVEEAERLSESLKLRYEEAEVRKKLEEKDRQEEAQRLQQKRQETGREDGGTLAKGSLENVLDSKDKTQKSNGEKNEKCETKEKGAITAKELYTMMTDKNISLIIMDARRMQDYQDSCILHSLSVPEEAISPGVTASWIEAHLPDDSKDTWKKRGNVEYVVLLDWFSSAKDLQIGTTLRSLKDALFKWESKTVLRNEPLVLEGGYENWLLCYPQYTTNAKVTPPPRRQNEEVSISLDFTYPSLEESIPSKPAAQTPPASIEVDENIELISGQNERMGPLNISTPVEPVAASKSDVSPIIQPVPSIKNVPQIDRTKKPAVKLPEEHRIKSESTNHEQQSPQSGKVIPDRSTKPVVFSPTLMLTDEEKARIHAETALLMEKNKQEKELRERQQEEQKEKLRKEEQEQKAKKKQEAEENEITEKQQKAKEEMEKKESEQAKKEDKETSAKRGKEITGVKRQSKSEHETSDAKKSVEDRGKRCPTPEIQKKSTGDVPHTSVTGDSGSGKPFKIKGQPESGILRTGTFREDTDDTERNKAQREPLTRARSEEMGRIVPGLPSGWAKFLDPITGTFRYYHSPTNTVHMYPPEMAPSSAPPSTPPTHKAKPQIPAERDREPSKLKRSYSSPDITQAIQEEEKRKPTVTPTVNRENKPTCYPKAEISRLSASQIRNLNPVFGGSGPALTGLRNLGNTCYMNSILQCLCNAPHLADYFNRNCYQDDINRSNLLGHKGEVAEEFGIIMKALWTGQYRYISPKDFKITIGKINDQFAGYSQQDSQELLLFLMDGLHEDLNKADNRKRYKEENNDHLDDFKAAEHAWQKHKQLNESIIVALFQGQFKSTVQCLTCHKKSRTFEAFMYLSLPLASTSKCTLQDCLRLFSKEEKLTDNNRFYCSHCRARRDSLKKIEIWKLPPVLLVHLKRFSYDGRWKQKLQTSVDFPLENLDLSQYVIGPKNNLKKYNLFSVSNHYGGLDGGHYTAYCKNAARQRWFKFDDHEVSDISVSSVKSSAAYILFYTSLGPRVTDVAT
How it was run: as §1

[9] = target: USP9X (UniProt Q93008)
How it was run: as §1

[10] = target: UniProt O00487
How it was run: as §1

Measured: log2 ratio of Biotin-Ahx-Ub-VS probe labelling

USP7, sequence (Q93009 whole entry, looked up): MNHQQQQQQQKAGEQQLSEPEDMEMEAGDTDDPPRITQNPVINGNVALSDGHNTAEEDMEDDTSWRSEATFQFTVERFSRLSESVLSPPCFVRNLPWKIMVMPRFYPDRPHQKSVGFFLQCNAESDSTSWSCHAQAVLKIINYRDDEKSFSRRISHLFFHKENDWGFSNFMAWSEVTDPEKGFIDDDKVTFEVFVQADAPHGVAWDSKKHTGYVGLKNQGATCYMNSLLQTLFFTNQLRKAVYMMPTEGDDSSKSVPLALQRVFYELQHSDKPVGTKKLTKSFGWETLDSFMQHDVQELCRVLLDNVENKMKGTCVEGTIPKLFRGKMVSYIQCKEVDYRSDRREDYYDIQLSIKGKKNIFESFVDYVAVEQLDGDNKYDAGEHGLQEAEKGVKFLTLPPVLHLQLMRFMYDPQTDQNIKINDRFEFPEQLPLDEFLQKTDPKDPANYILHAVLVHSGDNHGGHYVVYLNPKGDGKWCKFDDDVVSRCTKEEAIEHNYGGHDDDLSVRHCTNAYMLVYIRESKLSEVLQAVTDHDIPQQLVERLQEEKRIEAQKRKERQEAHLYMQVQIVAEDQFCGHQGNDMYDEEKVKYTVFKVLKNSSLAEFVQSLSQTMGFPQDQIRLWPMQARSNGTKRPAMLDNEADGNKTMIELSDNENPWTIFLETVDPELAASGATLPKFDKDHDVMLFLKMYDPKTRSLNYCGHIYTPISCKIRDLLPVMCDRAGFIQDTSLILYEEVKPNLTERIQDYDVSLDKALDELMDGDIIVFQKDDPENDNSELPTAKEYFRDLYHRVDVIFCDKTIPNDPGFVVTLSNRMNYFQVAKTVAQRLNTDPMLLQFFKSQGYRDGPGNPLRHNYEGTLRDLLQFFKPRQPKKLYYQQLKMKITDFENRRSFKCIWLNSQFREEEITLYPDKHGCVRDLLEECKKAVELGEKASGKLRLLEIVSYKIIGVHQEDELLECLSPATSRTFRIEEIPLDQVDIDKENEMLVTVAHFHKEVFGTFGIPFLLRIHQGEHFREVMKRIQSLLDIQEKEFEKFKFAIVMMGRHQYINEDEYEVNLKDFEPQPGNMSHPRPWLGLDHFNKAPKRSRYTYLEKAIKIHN
USP54, sequence (Q70EL1 whole entry): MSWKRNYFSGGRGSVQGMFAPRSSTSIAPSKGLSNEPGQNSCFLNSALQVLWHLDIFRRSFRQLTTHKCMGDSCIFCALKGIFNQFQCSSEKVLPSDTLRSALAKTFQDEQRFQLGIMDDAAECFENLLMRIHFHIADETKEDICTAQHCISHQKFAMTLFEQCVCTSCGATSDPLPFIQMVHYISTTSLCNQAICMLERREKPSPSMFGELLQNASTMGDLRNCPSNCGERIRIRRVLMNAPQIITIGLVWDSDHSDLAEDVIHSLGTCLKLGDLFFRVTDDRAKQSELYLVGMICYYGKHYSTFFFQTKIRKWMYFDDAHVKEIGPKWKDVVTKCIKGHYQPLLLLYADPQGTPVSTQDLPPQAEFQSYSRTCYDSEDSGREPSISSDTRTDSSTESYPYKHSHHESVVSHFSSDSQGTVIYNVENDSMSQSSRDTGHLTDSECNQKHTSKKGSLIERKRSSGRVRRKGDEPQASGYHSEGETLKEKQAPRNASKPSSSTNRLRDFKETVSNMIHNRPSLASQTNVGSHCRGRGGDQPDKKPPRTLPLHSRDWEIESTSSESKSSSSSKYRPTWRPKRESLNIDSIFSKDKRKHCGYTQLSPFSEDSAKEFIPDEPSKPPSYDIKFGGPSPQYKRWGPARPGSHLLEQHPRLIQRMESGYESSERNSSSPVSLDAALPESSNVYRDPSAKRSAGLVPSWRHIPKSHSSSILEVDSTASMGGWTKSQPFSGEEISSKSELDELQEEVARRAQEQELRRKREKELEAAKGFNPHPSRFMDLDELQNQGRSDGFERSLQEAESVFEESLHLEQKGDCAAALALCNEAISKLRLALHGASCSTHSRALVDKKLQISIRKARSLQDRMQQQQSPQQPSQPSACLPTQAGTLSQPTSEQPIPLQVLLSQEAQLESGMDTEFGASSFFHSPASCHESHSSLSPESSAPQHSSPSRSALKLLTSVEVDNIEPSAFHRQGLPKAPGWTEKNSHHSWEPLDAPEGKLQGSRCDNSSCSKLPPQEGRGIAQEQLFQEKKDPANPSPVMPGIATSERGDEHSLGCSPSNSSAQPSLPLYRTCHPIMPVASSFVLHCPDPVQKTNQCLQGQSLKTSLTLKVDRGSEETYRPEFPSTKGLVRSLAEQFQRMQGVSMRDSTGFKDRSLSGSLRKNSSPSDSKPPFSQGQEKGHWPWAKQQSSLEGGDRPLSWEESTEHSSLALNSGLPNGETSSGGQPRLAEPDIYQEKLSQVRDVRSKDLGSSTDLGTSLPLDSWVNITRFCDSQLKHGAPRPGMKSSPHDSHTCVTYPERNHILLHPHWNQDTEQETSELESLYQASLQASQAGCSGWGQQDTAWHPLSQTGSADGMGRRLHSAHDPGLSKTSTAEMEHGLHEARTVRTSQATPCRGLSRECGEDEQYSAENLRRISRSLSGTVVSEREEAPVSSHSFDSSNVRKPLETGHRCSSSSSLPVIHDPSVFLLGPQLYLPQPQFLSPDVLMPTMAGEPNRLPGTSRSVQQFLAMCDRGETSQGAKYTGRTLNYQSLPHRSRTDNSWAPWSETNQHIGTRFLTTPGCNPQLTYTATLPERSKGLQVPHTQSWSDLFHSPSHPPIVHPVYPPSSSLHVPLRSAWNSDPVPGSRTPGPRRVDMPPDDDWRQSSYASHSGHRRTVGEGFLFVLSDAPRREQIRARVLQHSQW
UniProt O00487, sequence (O00487 whole entry): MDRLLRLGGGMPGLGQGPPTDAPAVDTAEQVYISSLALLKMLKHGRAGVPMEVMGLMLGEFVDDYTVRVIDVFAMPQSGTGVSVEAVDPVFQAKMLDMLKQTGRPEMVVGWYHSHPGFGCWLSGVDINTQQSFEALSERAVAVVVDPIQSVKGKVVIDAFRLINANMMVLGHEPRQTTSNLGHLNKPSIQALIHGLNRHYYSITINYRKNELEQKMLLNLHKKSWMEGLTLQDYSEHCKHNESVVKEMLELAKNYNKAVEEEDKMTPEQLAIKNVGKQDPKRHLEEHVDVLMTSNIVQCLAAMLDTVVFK
USP46, sequence (P62068 whole entry): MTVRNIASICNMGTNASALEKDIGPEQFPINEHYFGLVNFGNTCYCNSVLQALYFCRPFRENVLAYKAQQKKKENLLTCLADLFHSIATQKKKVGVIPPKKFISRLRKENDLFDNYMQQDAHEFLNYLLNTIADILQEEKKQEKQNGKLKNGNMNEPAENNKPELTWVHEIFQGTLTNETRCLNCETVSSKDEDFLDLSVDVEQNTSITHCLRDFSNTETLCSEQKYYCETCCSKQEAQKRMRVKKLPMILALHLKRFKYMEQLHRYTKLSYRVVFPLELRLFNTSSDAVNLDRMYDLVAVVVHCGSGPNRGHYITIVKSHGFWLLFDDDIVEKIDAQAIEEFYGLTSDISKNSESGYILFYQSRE

CCC1c2ccsc2CCN1C(=O)CCl (stereo not given)
active: [7] -1.23
inactive: [1] 0.624 | [2] -0.333 | [3] -0.618 | [4] -0.725 | [5] -0.159 | [6] -0.451 | [8] -0.157 | [9] -0.309 | [10] -0.0357
